# Bioassay records (PubChem BioAssay)
# This is a sample that favours compounds with a hit; in the whole collection about 10% have one here.
# JMJD2A Tudor: blocks the human JMJD2A Tudor domain. AlphaScreen JMJD2A-Tudor / H3K4me3 peptide binding. Potency, µM (titrated, usually from 114 µM), most hits filed as inhibitors. 390,000 compounds, 4.4% hits. AID 504339; note: nearly all actives have a fitted effect of over 50% in size
# GLS inhibitor: inhibitors of human glutaminase (GLS); O94925; GLS enzymatic activity, qHTS titration; Potency, µM (series often up to 45.5 µM), most hits filed as inhibitors; 410,000 compounds, 0.21% hits
# Target sequence (O94925 whole entry, looked up): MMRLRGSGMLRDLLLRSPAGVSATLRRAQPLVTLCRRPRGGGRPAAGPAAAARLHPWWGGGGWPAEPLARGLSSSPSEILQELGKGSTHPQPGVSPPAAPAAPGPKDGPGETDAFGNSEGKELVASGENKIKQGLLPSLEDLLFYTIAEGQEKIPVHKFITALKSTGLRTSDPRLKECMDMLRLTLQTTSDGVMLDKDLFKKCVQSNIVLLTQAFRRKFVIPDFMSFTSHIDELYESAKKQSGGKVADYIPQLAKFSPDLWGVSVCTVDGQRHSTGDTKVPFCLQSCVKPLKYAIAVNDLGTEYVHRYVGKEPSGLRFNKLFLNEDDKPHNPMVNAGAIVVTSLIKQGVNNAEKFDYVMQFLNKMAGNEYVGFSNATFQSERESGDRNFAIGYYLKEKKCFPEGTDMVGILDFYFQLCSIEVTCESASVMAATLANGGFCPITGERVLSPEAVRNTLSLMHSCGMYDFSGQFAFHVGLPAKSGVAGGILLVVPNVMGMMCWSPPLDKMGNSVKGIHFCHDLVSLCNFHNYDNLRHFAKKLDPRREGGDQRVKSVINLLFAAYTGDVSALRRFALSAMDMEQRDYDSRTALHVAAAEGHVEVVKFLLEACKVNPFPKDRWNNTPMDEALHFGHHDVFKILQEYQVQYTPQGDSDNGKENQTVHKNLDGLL
#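 hKGA in 45 mM KH2PO4 (pH 8.2), 0.02% Tween-20 with compound, then 1mM L-Glutamine (stock as added) plus glutamate oxidase/HRP/Amplex red coupling mix. Fluorescence read initially and after 30 min at RT; signal change reflects glutamate formation.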
# BAZ2B block: inhibitors of human BAZ2B bromodomain | Q9UIF8 | AlphaScreen BAZ2B-H3K14Ac peptide displacement | Potency, µM (titrated, usually from 114 µM), most hits filed as inhibitors | 360,000 compounds, 4.4% hits | AID 504333; note: nearly all actives have a fitted effect of over 60% in size
#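 AlphaScreen displacement of biotin-H3(5-23)K14Ac peptide (50 nM final) from BAZ2B (50 nM final) in PBS pH 7.4, 0.01% Tween-20; complex preformed 30 min RT, then compounds (top 110 uM) 30 min RT, beads 20 min dark.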
# HP1b binding inh: inhibitors of HP1-beta chromodomain binding to methylated histone tails; AlphaScreen HP1-beta / biotin-H3K9me3 peptide binding; Potency, µM (doses to about 114 µM), most hits filed as inhibitors; 390,000 compounds, 0.56% hits; note: nearly all actives have a fitted effect of over 70% in size
#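 AlphaScreen: HP1-beta (50 nM) preformed 30 min with biotin-H3(1-18)K9me3 peptide (50 nM) in PBS pH 7.4, 0.01% Tween-20. Compound added for 30 min at RT, then streptavidin donor/nickel chelate acceptor beads (10 ug/mL) for 30 min.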
# G9a inh: blocks human histone lysine methyltransferase G9a; AID 504332; G9a H3K9 monomethylation, AlphaScreen, 2 h; Q96KQ7; Potency, µM (titrated, usually from 102 µM), actives largely listed as inhibitors; 350,000 compounds, 8.8% hits; note: nearly all actives have a fitted effect of over 75% in size
#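 Compounds were preincubated with 20 nM G9a for 15 min, after which biotinylated H3K9 peptide (500 nM) and SAM (20 uM) started a 2 h room-temperature reaction. Monomethylated product was quantified by antibody-based AlphaScreen chemiluminescence.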
# Numbers stand for hits; 0 = inactive; ? = inconclusive; - = not tested or not shown; ! = a repeat was not active; [ ] = remark or other dose. Calls come from the whole dose curve; as a rule, active = well fitted curve in the direction sought with a large enough effect; inconclusive = small, poorly fitted or top-dose-only effect, or another doubt; inactive = no such curve, though single readings can be large; an effect the other way counts as inactive or inconclusive.
SMILES,JMJD2A Tudor,GLS inhibitor,BAZ2B block,HP1b binding inh,G9a inh
O=c1[nH]c2ccc(S(=O)(=O)Nc3cc(Cl)ccc3O)cc2o1,?,0,40µM,0,3.2µM
Cc1ccc(CNC(=O)c2ccc3nc(SCc4ccc(F)cc4)[nH]c3c2)cc1,7.9µM,0,40µM,?,7.9µM
COc1ccc(Cc2nc(-c3ccc(Br)o3)no2)cc1OC,0,0,0,0,50µM
c1ccc2cc(OCCOCCOc3ccc4ccccc4c3)ccc2c1,0,0,0,0,0
CN(C)CCCN(C(=O)c1ccc(S(=O)(=O)N2CCCC2)cc1)c1nc2c(F)cc(F)cc2s1,0,0,0,0,?
COc1ccc(C2CC3(CC(C)(C)NC(SC)=N3)Oc3cc(O)cc(C)c32)cc1 (stereo not given),79µM,0,0,0,?
CC(=O)Nc1ccc(NC(=O)C(NC(=O)C2CCC(C)CC2)C(C)C)cc1 (stereo not given),0,0,0,0,0
O=C(Cn1nc(Cc2cccnc2)c2ccccc2c1=O)Nc1ccc(F)c(Cl)c1,0,0,0,0,0
Cc1nc2ccc(C(=O)NCCc3c[nH]c4ccccc34)cn2c1N(C)C(=O)CCc1ccccc1,-,0,-,-,-
O=C(O)c1ccccc1S(=O)(=O)Cc1ccccc1,0,0,0,0,0[12.7 µM]
O=C(NC1CCN(Cc2ccc(Cl)cc2Cl)CC1)c1ccccc1,0,0,0,0,?
Cc1csc(NC(=O)/C=C/c2ccco2)n1,0,0,0,0,20µM
Cc1ccc(CC(=O)NCCCc2ccccc2)cc1,0,0,0,0,0
Nc1ccccc1SCCS(=O)(=O)c1ccc(Cl)cc1,0,0,0,0,0
Cc1nc(N2CCC(C)CC2)c2oc3ccccc3c2n1,0,0,0,0,0[12.7 µM]
COc1cc(/C=N/Nc2ccc(Cl)nn2)cc(OC)c1O,0,0,0,?,16µM
S=c1[nH]nc(-c2ccc(Cl)cc2)n1-c1ccc2c(c1)OCCO2,?,0,0,0,1.78µM
COCCNC(=O)C1(C)CCCN(C(=O)c2ccc3c(c2)CCO3)C1 (stereo not given),-,0,-,-,-
O=C(Nc1cc(S(=O)(=O)N2CCOCC2)ccc1N1CCCC1)c1ccc(Cl)cc1,?,0,0,?,1.8µM
Cc1ccc(-c2cc(C(=O)N3CCC(C)CC3)c3ccccc3n2)cc1,0,0,0,0,0
Cn1c(CSCc2ccc(Cl)c(Cl)c2)n[nH]c1=S,89µM,0,0,0,?
CC1(C)CC(=O)C=C(Nc2ccc(C(=O)O)cc2)C1,0,0,0,0,0
Cc1cccc(-n2c3nc(=O)[nH]c(=O)c-3cc3cc([N+](=O)[O-])ccc32)c1,0,0,0,0,50µM
CC1=C(C(=O)Nc2ccccc2C(=O)N2CCN(c3ccccc3)CC2)SCCO1,-,0,-,-,-
CCN(CC(=O)NC(C)C)C(=O)Cc1ccc(C)c(C)c1,0,0,0,0,0
SMILES,JMJD2A Tudor,GLS inhibitor,BAZ2B block,HP1b binding inh,G9a inh
O=C1NC(=O)/C(=C\c2ccc(Br)o2)S1,?,0,0,0,45µM
CCOC(=O)NC(N(O)c1cccc(Cl)c1)C(Cl)(Cl)Cl (stereo not given),0,0,0,0,40µM
Cc1ccc2nc(N/N=C/c3ccco3)cc(C)c2c1,?,0,45µM,0,?
CC1CC(C)(C)N2C(=O)C3(Nc4ccccc4S3)c3cccc1c32 (stereo not given),50µM,0,50µM,0,45µM
COc1ccc(CCCNC(=O)C2Cc3c(-c4ccc5c(c4)OCO5)ccnc3O2)cc1 (stereo not given),-,0,-,-,-
CC(=O)C1=CCC(c2ccccc2Cl)N(S(=O)(=O)c2ccc(C)cc2)C1 (stereo not given),-,0,-,-,-
CCC(C)NCCCCOc1ccc(C)cc1[N+](=O)[O-] (stereo not given),3.5µM,0,45µM,?,0[0.501 µM]
CCOC(=O)c1sc(NC(=O)CSc2nnc(-c3ccco3)n2CC)c(C(=O)OCC)c1C,0,0,?,0,18µM
CN(C)c1ccc(C2C3CCCc4ccccc4C3=NN2C)cc1 (stereo not given),25µM,0,32µM,?,10µM
O=c1c(C(c2ccccc2)c2c(O)sc3ccccc3c2=O)c(O)sc2ccccc12,0,0,28µM,0,?
